Results on four sequences are retold here after PMC11006913.

Experiment in all cases: PBM; 200 nM protein, PBS
Common to all, as to conditions: dsDNA, one strand shown

For experiment [1], the target named is ALX4 (Homo sapiens, UniProt Q9H161 200-286).
Experiment [2] concerns the target PRRX1 (Homo sapiens, UniProt P54821 80-166, F113S).
Experiment [3] deals with HOXB6 (Homo sapiens, UniProt P17509 132-218, K202E).
Experiment [4] deals with ALX4 (Homo sapiens, UniProt Q9H161 200-286, Q225E).
Experiment [5] deals with HOXA2 (Homo sapiens, UniProt O43364 129-215, R185T).
In experiment [6] the target is MSX2 (Homo sapiens, UniProt P35548 130-214, R199I).
Experiment [7] deals with MSX2 (Homo sapiens, UniProt P35548 130-214).
The target in experiment [8] is MSX2 (Homo sapiens, UniProt P35548 130-214, F161Y).
The target in experiment [9] is ALX1 (Homo sapiens, UniProt Q15699 118-204).
In experiment [10] the target is PRRX1 (Homo sapiens, UniProt P54821 80-166).
Experiment [11] concerns the target HOXB6 (Homo sapiens, UniProt P17509 132-218).
In experiment [12] the target is T1, VENTX (Homo sapiens, UniProt O95231 78-163, R121Q).
T1 sequence: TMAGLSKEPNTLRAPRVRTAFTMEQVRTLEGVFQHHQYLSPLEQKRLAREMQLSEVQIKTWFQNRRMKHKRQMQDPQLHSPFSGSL

In experiment [13] the target is HOXA4 (Homo sapiens, UniProt Q00056 201-287, W262R).
Experiment [14] deals with HOXA7 (Homo sapiens, UniProt P31268 116-202).
The target of experiment [15] is HOXA2 (Homo sapiens, UniProt O43364 129-215, R185K).
Experiment [16] concerns the target HOXA4 (Homo sapiens, UniProt Q00056 201-287).
In experiment [17] the target is VAX1 (Homo sapiens, UniProt Q5SQQ9 86-172, T142I).
Experiment [18] concerns the target HOXA7 (Homo sapiens, UniProt P31268 116-202, W177C).
Experiment [19] has as its target HOXA4 (Homo sapiens, UniProt Q00056 201-287, W262F).
Experiment [20] has as its target VAX1 (Homo sapiens, UniProt Q5SQQ9 86-172, K157R).

Sequence of HOXA2 (Homo sapiens, UniProt O43364 129-215, R185T) (O43364 129-215 R185T): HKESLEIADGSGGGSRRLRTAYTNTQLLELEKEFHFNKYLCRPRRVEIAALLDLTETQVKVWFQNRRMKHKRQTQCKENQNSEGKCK
Sequence of HOXA4 (Homo sapiens, UniProt Q00056 201-287, W262F) (Q00056 201-287 W262F): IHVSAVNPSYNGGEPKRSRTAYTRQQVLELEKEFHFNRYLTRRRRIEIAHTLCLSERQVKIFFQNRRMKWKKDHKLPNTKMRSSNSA
Sequence of MSX2 (Homo sapiens, UniProt P35548 130-214) (P35548 130-214): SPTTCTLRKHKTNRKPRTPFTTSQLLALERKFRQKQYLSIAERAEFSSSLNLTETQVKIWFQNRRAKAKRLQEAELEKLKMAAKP
Sequence of ALX4 (Homo sapiens, UniProt Q9H161 200-286) (Q9H161 200-286): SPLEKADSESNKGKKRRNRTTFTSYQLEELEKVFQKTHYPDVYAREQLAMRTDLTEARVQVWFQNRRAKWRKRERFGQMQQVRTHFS
Sequence of MSX2 (Homo sapiens, UniProt P35548 130-214, R199I) (P35548 130-214 R199I): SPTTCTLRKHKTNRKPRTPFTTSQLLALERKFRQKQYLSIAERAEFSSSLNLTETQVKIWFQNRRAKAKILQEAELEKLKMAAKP
Sequence of HOXB6 (Homo sapiens, UniProt P17509 132-218) (P17509 132-218): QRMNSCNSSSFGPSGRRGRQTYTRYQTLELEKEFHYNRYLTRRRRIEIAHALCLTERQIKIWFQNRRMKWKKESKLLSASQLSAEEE
Sequence of ALX1 (Q15699 118-204): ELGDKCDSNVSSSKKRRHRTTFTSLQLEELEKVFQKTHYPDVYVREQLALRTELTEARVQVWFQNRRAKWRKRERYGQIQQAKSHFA
Sequence of PRRX1 (Homo sapiens, UniProt P54821 80-166, F113S) (P54821 80-166 F113S): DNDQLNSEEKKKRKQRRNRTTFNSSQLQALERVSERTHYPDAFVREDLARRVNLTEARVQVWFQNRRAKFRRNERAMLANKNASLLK
Sequence of HOXA4 (Homo sapiens, UniProt Q00056 201-287, W262R) (Q00056 201-287 W262R): as the sequence (Q00056 201-287 W262F) above, with F62R counted along it
Sequence of PRRX1 (Homo sapiens, UniProt P54821 80-166) (P54821 80-166): as the sequence (P54821 80-166 F113S) above, with S34F counted along it
Sequence of VAX1 (Homo sapiens, UniProt Q5SQQ9 86-172, T142I) (Q5SQQ9 86-172 T142I): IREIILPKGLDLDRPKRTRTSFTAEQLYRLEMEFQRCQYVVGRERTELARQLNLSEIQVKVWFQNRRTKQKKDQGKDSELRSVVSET
Sequence of ALX4 (Homo sapiens, UniProt Q9H161 200-286, Q225E) (Q9H161 200-286 Q225E): as the sequence (Q9H161 200-286) above, with Q26E counted along it
Sequence of HOXB6 (Homo sapiens, UniProt P17509 132-218, K202E) (P17509 132-218 K202E): as the sequence (P17509 132-218) above, with K71E counted along it
Sequence of VAX1 (Homo sapiens, UniProt Q5SQQ9 86-172, K157R) (Q5SQQ9 86-172 K157R): as the sequence (Q5SQQ9 86-172 T142I) above, with I57T, K72R counted along it
Sequence of HOXA4 (Homo sapiens, UniProt Q00056 201-287) (Q00056 201-287): as the sequence (Q00056 201-287 W262F) above, with F62W counted along it
Sequence of HOXA2 (Homo sapiens, UniProt O43364 129-215, R185K) (O43364 129-215 R185K): as the sequence (O43364 129-215 R185T) above, with T57K counted along it
Sequence of HOXA7 (Homo sapiens, UniProt P31268 116-202, W177C) (P31268 116-202 W177C): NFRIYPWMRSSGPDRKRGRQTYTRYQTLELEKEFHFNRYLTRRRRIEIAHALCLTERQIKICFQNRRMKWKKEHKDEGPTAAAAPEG
Sequence of HOXA7 (Homo sapiens, UniProt P31268 116-202) (P31268 116-202): as the sequence (P31268 116-202 W177C) above, with C62W counted along it
Sequence of MSX2 (Homo sapiens, UniProt P35548 130-214, F161Y) (P35548 130-214 F161Y): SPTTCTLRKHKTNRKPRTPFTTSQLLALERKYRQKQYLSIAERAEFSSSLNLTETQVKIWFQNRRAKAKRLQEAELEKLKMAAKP

CAATTATG: the binding signal in experiment [1] was 13.8 upbm affinity estimate (log intensity, higher = more binding, comparable within an allelic series); in experiment [2] it was 11.3 upbm affinity estimate (log intensity, higher = more binding, comparable within an allelic series); in [3], 9.97 upbm affinity estimate (log intensity, higher = more binding, comparable within an allelic series); in experiment [4], 13.1 upbm affinity estimate (log intensity, higher = more binding, comparable within an allelic series); in experiment [5] it was 12.5 upbm affinity estimate (log intensity, higher = more binding, comparable within an allelic series); in experiment [6], 12.8 upbm affinity estimate (log intensity, higher = more binding, comparable within an allelic series). Also, the binding signal in [7] was 13.9 upbm affinity estimate (log intensity, higher = more binding, comparable within an allelic series); in experiment [8], 13.5 upbm affinity estimate (log intensity, higher = more binding, comparable within an allelic series); in experiment [9], 12.3 upbm affinity estimate (log intensity, higher = more binding, comparable within an allelic series); in [10], 13.5 upbm affinity estimate (log intensity, higher = more binding, comparable within an allelic series); in experiment [11] it was 11.7 upbm affinity estimate (log intensity, higher = more binding, comparable within an allelic series).
In the case of CCAATTAA, the binding signal in experiment [12] was 12.2 upbm affinity estimate (log intensity, higher = more binding, comparable within an allelic series); in [13], 10.6 upbm affinity estimate (log intensity, higher = more binding, comparable within an allelic series); in experiment [14], 11.5 upbm affinity estimate (log intensity, higher = more binding, comparable within an allelic series); in [1], 14.3 upbm affinity estimate (log intensity, higher = more binding, comparable within an allelic series); in [2], 11.6 upbm affinity estimate (log intensity, higher = more binding, comparable within an allelic series); in experiment [3] it was 10 upbm affinity estimate (log intensity, higher = more binding, comparable within an allelic series). Besides, the binding signal is 14.1 upbm affinity estimate (log intensity, higher = more binding, comparable within an allelic series) in experiment [4]; 12.9 upbm affinity estimate (log intensity, higher = more binding, comparable within an allelic series) in experiment [5]; 13.3 upbm affinity estimate (log intensity, higher = more binding, comparable within an allelic series) in [6]; 13.1 upbm affinity estimate (log intensity, higher = more binding, comparable within an allelic series) in experiment [15]; 13.6 upbm affinity estimate (log intensity, higher = more binding, comparable within an allelic series) in [16]; 14.2 upbm affinity estimate (log intensity, higher = more binding, comparable within an allelic series) in [7]. Besides, the binding signal in experiment [8] was 13.8 upbm affinity estimate (log intensity, higher = more binding, comparable within an allelic series); in experiment [17], 12.7 upbm affinity estimate (log intensity, higher = more binding, comparable within an allelic series); in [18], 8.83 upbm affinity estimate (log intensity, higher = more binding, comparable within an allelic series); in experiment [9], 12.8 upbm affinity estimate (log intensity, higher = more binding, comparable within an allelic series); in experiment [19], 11.3 upbm affinity estimate (log intensity, higher = more binding, comparable within an allelic series); in experiment [10], 13.6 upbm affinity estimate (log intensity, higher = more binding, comparable within an allelic series). The binding signal in experiment [20] is 13 upbm affinity estimate (log intensity, higher = more binding, comparable within an allelic series); in experiment [11], 11.9 upbm affinity estimate (log intensity, higher = more binding, comparable within an allelic series).
Take CCTAATTA: the binding signal was 12.6 upbm affinity estimate (log intensity, higher = more binding, comparable within an allelic series) in experiment [12]; 10.7 upbm affinity estimate (log intensity, higher = more binding, comparable within an allelic series) in [13]; 11.8 upbm affinity estimate (log intensity, higher = more binding, comparable within an allelic series) in experiment [14]; 14.5 upbm affinity estimate (log intensity, higher = more binding, comparable within an allelic series) in experiment [1]; 11.6 upbm affinity estimate (log intensity, higher = more binding, comparable within an allelic series) in experiment [2]; 10 upbm affinity estimate (log intensity, higher = more binding, comparable within an allelic series) in experiment [3]. Moreover, the binding signal in experiment [4] is 14.1 upbm affinity estimate (log intensity, higher = more binding, comparable within an allelic series); in experiment [5], 14 upbm affinity estimate (log intensity, higher = more binding, comparable within an allelic series); in [6], 13.2 upbm affinity estimate (log intensity, higher = more binding, comparable within an allelic series); in [15] it was 13.8 upbm affinity estimate (log intensity, higher = more binding, comparable within an allelic series); in experiment [16] it was 14.2 upbm affinity estimate (log intensity, higher = more binding, comparable within an allelic series); in experiment [7] it was 14.1 upbm affinity estimate (log intensity, higher = more binding, comparable within an allelic series). Moreover, the binding signal was 13.7 upbm affinity estimate (log intensity, higher = more binding, comparable within an allelic series) in experiment [8]; 13.9 upbm affinity estimate (log intensity, higher = more binding, comparable within an allelic series) in experiment [17]; 8.85 upbm affinity estimate (log intensity, higher = more binding, comparable within an allelic series) in experiment [18]; 12.9 upbm affinity estimate (log intensity, higher = more binding, comparable within an allelic series) in experiment [9]; 12.3 upbm affinity estimate (log intensity, higher = more binding, comparable within an allelic series) in [19]; 13.6 upbm affinity estimate (log intensity, higher = more binding, comparable within an allelic series) in experiment [10]. For the same sequence, the binding signal is 14.1 upbm affinity estimate (log intensity, higher = more binding, comparable within an allelic series) in experiment [20] and 12.1 upbm affinity estimate (log intensity, higher = more binding, comparable within an allelic series) in experiment [11].
On to AGCAATTA, for which the binding signal in [12] was 12 upbm affinity estimate (log intensity, higher = more binding, comparable within an allelic series); in experiment [13], 10.5 upbm affinity estimate (log intensity, higher = more binding, comparable within an allelic series); in [14] it was 11.7 upbm affinity estimate (log intensity, higher = more binding, comparable within an allelic series); in [1], 13.8 upbm affinity estimate (log intensity, higher = more binding, comparable within an allelic series); in [2], 11.1 upbm affinity estimate (log intensity, higher = more binding, comparable within an allelic series); in experiment [3], 9.92 upbm affinity estimate (log intensity, higher = more binding, comparable within an allelic series). In addition, the binding signal was 13 upbm affinity estimate (log intensity, higher = more binding, comparable within an allelic series) in experiment [4]; 12.8 upbm affinity estimate (log intensity, higher = more binding, comparable within an allelic series) in experiment [5]; 13.2 upbm affinity estimate (log intensity, higher = more binding, comparable within an allelic series) in [6]; 13.3 upbm affinity estimate (log intensity, higher = more binding, comparable within an allelic series) in experiment [15]; 13.7 upbm affinity estimate (log intensity, higher = more binding, comparable within an allelic series) in experiment [16]; 14.1 upbm affinity estimate (log intensity, higher = more binding, comparable within an allelic series) in experiment [7]. Also, the binding signal was 13.8 upbm affinity estimate (log intensity, higher = more binding, comparable within an allelic series) in experiment [8]; 12.8 upbm affinity estimate (log intensity, higher = more binding, comparable within an allelic series) in experiment [17]; 8.7 upbm affinity estimate (log intensity, higher = more binding, comparable within an allelic series) in [18]; 12.2 upbm affinity estimate (log intensity, higher = more binding, comparable within an allelic series) in experiment [9]; 11.5 upbm affinity estimate (log intensity, higher = more binding, comparable within an allelic series) in [19]; 13.3 upbm affinity estimate (log intensity, higher = more binding, comparable within an allelic series) in [10]. Moreover, the binding signal was 12.7 upbm affinity estimate (log intensity, higher = more binding, comparable within an allelic series) in experiment [20] and 12 upbm affinity estimate (log intensity, higher = more binding, comparable within an allelic series) in experiment [11].
